Screens: PubChem BioAssay, National Center for Advancing Translational Sciences (NCATS)
This is a sample that favours compounds with a hit; in the whole collection about 3.7% have one here.
Nrf2 inh: Nrf2 qHTS screen for inhibitors; actives 2.1% (n = 360,000); Potency, µM (top dose mostly 46 µM), without a hit: at the top dose activity change, negative = inhibition, usual class: inhibitors; A549 ARE-Fluc reporter, luciferase luminescence, 18-24 h; also: % is scaled to controls: 0 for no effect and ±100 for the full control effect; nearly all actives have a fitted effect of over 60% in size
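A549 ARE_Fluc cells (5000/well, 5% FBS OPTI-MEM) pre-incubated 2 h, then treated with compounds 18-24 h at 37C/5% CO2 in concentration-response. CellTiter-Fluor viability read first; BugLite luciferase luminescence after 15 min at room temperature gives Nrf2 activity.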
Nrf2 ARE act: qHTS of Nrf2 Activators. AREc32 ARE-luciferase reporter (MCF7-derived line), luminescence, 24 h. Potency, µM (highest dose often 46.1 µM), inactives show at the top dose activation, hits mostly activators. actives 0.31% (n = 410,000); also: % of control where 0% means no effect; nearly all actives have a fitted effect of over 65% in size
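Luminescent ARE reporter assay in AREc32_Fluc cells: overnight plating at 37 deg C, 24 hr compound incubation, Steady-Glo added, 30 min RT before reading.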
ELG1 DNA repair: qHTS screen for small molecules that inhibit ELG1-dependent DNA repair in human embryonic kidney (HEK293T) cells expressing luciferase-tagged ELG1; Potency, µM (top dose mostly 46.1 µM), for the others: at the highest dose activity change, negative = inhibition, hits mostly inhibitors; HEK293T ELG1-luciferase reporter, luminescence, 16 h; DNA damage induced by 5-fluorouridine; AID 504467, 2011; actives 2.3% (n = 330,000); also: % is scaled to controls: 0 for no effect and ±100 for the full control effect; nearly all actives have a fitted effect of over 55% in size
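Cells (2,000 per well) received 5-fluorouridine plus test compound or DMSO and were incubated 16 hr at 37 °C, 5% CO2. Luciferase activity was read by luminescence 30 min after ONE-Glo addition; signal suppression marked inhibition of damage-induced ELG1 function.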
A549 tox: Nrf2 qHTS screen for inhibitors: counterscreen for cytotoxicity; A549 ARE-Fluc cells, CellTiter-Fluor viability, 18-24 h; Potency, µM (highest dose often 46 µM), for the others: top-dose activity change, negative = cytotoxicity, actives largely listed as inhibitors; actives 0.16% (n = 390,000); AID 504648, 2011; also: % is scaled to controls: 0 for no effect and ±100 for the full control effect
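A549 ARE-Fluc cells in 5% FBS OPTI-MEM, 5000 cells/well, rested 2 h then exposed to compounds in concentration-response for 18-24 h at 37 °C. Viability by CellTiter-Fluor fluorescence (Ex 405/Em 525) after 30 min; luciferase luminescence (BugLite, 15 min, RT) read afterwards.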
* = called active by the depositor; ? = inconclusive; · = no result given. Calls follow the shape of the dose curve; as a rule, active = well fitted curve in the direction sought with a large enough effect; inconclusive = small, poorly fitted or top-dose-only effect, or another doubt; inactive = no such curve, though single readings can be large; an effect the other way counts as inactive or inconclusive. Potency is read from the fitted curve at half-maximal effect.

SMILES	Nrf2 inh	Nrf2 ARE act	ELG1 DNA repair	A549 tox
CCOC(=O)Cc1csc(NC(=O)COc2ccc(N(C)S(=O)(=O)c3cccs3)cc2)n1	-16.1%	2.3%	18.4µM*	-12.1%
CC(=O)N1c2ccc(S(=O)(=O)N3CCC(C(=O)Nc4cccc(Cl)c4)CC3)cc2CC1C (stereo not drawn)	2.06µM*	-0.8%	?	-11.9%
Nc1nc(SCC(=O)Nc2cccc(C(F)(F)F)c2)n[nH]1	18.4µM*	0.7%	·	3.7%
COc1ccc(-c2ccc(-c3cc(=O)oc4cc(OC)c(OC)c(OC)c34)cc2)cc1OC	?	4.0%	10.3µM*	-1.2%
CCc1cc(C=C(Cl)Cl)oc(=O)c1C	-13.6%	14.1µM*	-1.5%	-19.9%
COc1cc(NC(=O)c2cc3c(Cl)nc4ccccc4c3s2)cc(OC)c1OC	-23.6%	-0.6%	6.51µM*	-0.3%
CN1CCN(C(=O)CCN2C(=O)/C(=C/c3ccccc3Cl)SC2=S)CC1	?	?	-3.6%	20.6µM*
Cc1ccc(S(=O)(=O)N2CCN(C(=O)CNC(=O)c3ccc(Cl)cc3)CC2)cc1	20.6µM*	0.6%	-18.4%	0.1%
COC(=O)C(C(C)C)N1CC(=O)c2ccccc2S1(=O)=O (stereo not drawn)	8.2%	·	·	-9.7%
CCCC[C@@H]1CNC(=O)C(=O)N1CCCC	·	0.1%	·	·
O=C(O)CC/C(=C\c1ccc(Cl)c([N+](=O)[O-])c1)c1nc2ccccc2s1	-26.8%	7.2%	-15.1%	-19.8%
Cc1ccc(NS(=O)(=O)c2ccc3c(c2)CCO3)cc1C	?	·	·	-1.2%
O=C(Cc1csc(N2CCOCC2)n1)N/N=C/c1ccc(Cl)cc1Cl	?	0.1%	23.1µM*	·
COc1ccc(Cn2c(SCc3ccc(C(=O)NC4CCCCC4)cc3)nc3ccncc32)cc1	13µM*	6.6%	·	-5.1%
CCCc1cc(=O)[nH]c(Nc2ccccc2O)n1	0.3%	11.2µM*	·	0.1%
CCCN(CCC)S(=O)(=O)c1ccc2c(c1)CCCN2C(C)=O	-7.9%	-0.2%	11.8%	8.3%
CC1(c2ccc(Cl)cc2)NC(=O)N(CC(=O)Nc2ccc(N3CCCCC3)cc2)C1=O (stereo not drawn)	3.6%	0.1%	4.3%	1.4%
CCC(=O)N1CCCN(S(=O)(=O)c2ccc(C)cc2)C1c1ccc(OC)cc1 (stereo not drawn)	-6.5%	-0.1%	4.9%	0.6%
CCOC(=O)c1c(NC(C)=O)sc2c1CCC(C=O)=C2Sc1ccccc1	20.6µM*	?	?	?
Cc1ccc(CNC(=O)C(=O)NCC2OCCN2S(=O)(=O)c2ccc(Cl)cc2)cc1 (stereo not drawn)	?	4.7%	·	-2.0%
OCc1nc2ccccc2n1Cc1ccc(Cl)cc1	-20.0%	2.1%	-9.7%	4.3%
O=Nc1c(-c2c(O)[nH]c3cc(Br)ccc23)[nH]c2ccccc12	10.3µM*	-2.2%	?	20.6µM*
COc1ccc(-c2oc3c(OC)c(OC)c(OC)c(O)c3c(=O)c2OC)cc1OC	?	-0.8%	11.6µM*	3.2%
COc1ccc(CCNC(=O)CN2C(=O)NC3(CCCCC3C)C2=O)cc1 (stereo not drawn)	4.0%	5.1%	16.1%	-1.7%
CCc1cc2ccc(OC)cc2nc1SCC(=O)NNC(=O)c1ccco1	-7.7%	2.2%	-13.6%	0.7%
SMILES	Nrf2 inh	Nrf2 ARE act	ELG1 DNA repair	A549 tox
COc1ccc2c(c1)c(C(C)=O)c(C)n2-c1ccccc1	?	-0.1%	?	9.0%
COC(=O)C1=C(C)NC(=O)/C1=C\c1cc(C)n(-c2cc(C)cc(C)c2)c1C	23.1µM*	2.2%	?	?
O=C(c1ccccc1[N+](=O)[O-])N(CCc1ccccc1)Cc1ccccc1	?	1.1%	-10.0%	0.2%
Cc1cc2cc(CN(CCN3CCOCC3)C(=O)Nc3ccccc3F)c(=O)[nH]c2cc1C	?	0.4%	?	?
Cc1ccc(C(=O)Nc2ccccc2N2CCCC2)cc1S(=O)(=O)N1CCOCC1	-4.9%	0.5%	?	1.6%
OC(c1ccc(OCc2ccccc2)cc1)c1nnc(-c2ccccc2)o1 (stereo not drawn)	16.4µM*	-0.1%	-5.2%	-18.4%
CCOc1cc(C(N)=O)cc(Br)c1OCC	?	0.3%	8.2µM*	2.6%
Cc1nc(Nc2ccc(F)cc2)nc(Nc2ccc(F)cc2)c1[N+](=O)[O-]	?	0.1%	22.5%	?
COc1ccccc1NC(=O)C(=O)N/N=C/c1cccs1	?	11.2µM*	?	7.8%
O=C(N/N=C/c1ccccc1OCc1ccccc1)c1cccs1	8.3%	8.2%	4.1%	6.4%
COC(=O)C(CC(C)C)NS(=O)(=O)c1ccccc1Br (stereo not drawn)	?	·	·	-3.0%
O=C(CCCNS(=O)(=O)c1cccs1)N1CCN(c2cccc(Cl)c2)CC1	?	-0.7%	23.1µM*	-15.4%
COc1cc([N+](=O)[O-])ccc1NC(=O)COC(=O)c1c[nH]c(=O)[nH]c1=O	2.2%	-1.0%	?	-12.3%
COc1ccc(-c2cc(-c3cccs3)nc(OC)c2C#N)cc1OC	-24.0%	20.9%	18.4µM*	0.3%
Cc1ccc(-c2nnn3c2nc(NCCc2ccc(S(N)(=O)=O)cc2)c2ccccc23)cc1	5.3%	6.1%	?	8.8%
COc1cccc(Nc2nc(-c3cccs3)nc3ccccc23)c1	-18.3%	5.4%	23.1µM*	2.8%
C[C@@H]1CN([C@@H](C)CO)C(=O)c2cc(NC(=O)Nc3ccc(F)cc3)ccc2O[C@@H]1CN(C)Cc1ccc(Oc2ccccc2)cc1	?	-1.6%	-8.4%	?
COC(=O)c1c(C)[nH]c(C(=O)/C=C/c2ccccc2)c1C	?	0.5%	?	-3.2%
Cc1cccc(Cl)c1NC(=O)N1CCN(c2ccnc3cc(Cl)ccc23)CC1	9.2µM*	0.4%	18.3µM*	-11.1%
COc1cc(/C=N/NC(=S)Nc2cccc(S(=O)(=O)N(C)C)c2)cc(OC)c1O	8.4%	0.9%	20.6µM*	1.7%
CCOc1cc(/C=N/NC(=O)c2cccnc2)ccc1OCC(=O)N(C)C	3.9%	-0.3%	-8.1%	0.5%
Cc1cccc(Cn2c(NCCO)nc3c2c(=O)n(C)c(=O)n3C)c1	4.11µM*	-0.2%	?	-18.7%
Cc1ccc(C)c(C(=O)CN2C(=O)NC3(CCCCCC3)C2=O)c1	3.9%	0.0%	19.8%	-1.4%
CN(C(=O)COC(=O)c1c2c(nc3ccccc13)/C(=C/c1cccc([N+](=O)[O-])c1)CCC2)C1CCS(=O)(=O)C1 (stereo not drawn)	1.0%	3.4%	5.8µM*	-4.7%
CC(=O)[C@H]1CC[C@H]2[C@@H]3CCC4=CC(=O)CC[C@]4(C)[C@H]3[C@H](O)C[C@]12C	2.1%	-0.7%	?	-0.2%
